Data taken from PubChem BioAssay (NCI).
This is part of a sample that, as a whole, favours compounds with a hit. Of some 79,000 tested, about 15% had one in any assay. The source made the active and inactive calls. Cut-off read from the data, not from the text of the source: active = growth inhibition above about 70%; inactive = the rest.

Tests used:
[1] = NCI Yeast Anticancer Drug Screen. Data for the rad52 strain (AID 147);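 note: 0% = growth of vehicle-treated control cultures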; settings: S. cerevisiae rad52 mutant growth inhibition, stronger effect = higher value
Method in brief: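 Screen used a yeast mutant impaired in DNA repair. After compound exposure, growth was measured. Values reflect inhibition compared with vehicle-treated cells.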

[2] = NCI Yeast Anticancer Drug Screen. Data for the wt1 strain (AID 149);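 note: 0% = growth of vehicle-treated wt1 cultures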; settings: S. cerevisiae wt1 strain (SPY 50644) growth inhibition, stronger effect = higher value
Method in brief: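 Compounds are added to wt1 yeast cultures. Growth is then measured. Inhibition is expressed relative to vehicle-treated controls.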

[3] = NCI Yeast Anticancer Drug Screen. Data for the rad50EPP+ strain (AID 151);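 note: 0% = growth of vehicle-treated control cultures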; settings: S. cerevisiae rad50 mutant strain, stronger effect = higher value
Method in brief: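 Exposing the rad50EPP+ strain to each compound, growth was compared with vehicle-only cultures to give inhibition.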

[4] = NCI Yeast Anticancer Drug Screen. Data for the rad50 strain (AID 155);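 note: 0% = growth of vehicle-only cultures of the same strain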; settings: S. cerevisiae rad50 strain growth inhibition, stronger effect = higher value
Method in brief: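 Inhibition values express reduced yeast growth in compound-treated cultures relative to vehicle-treated controls.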

[5] = NCI Yeast Anticancer Drug Screen. Data for the mec2-1 strain (AID 157); settings: S. cerevisiae mec2-1 strain, stronger effect = higher value
Method in brief: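 Readout is yeast growth inhibition, normalised to vehicle-treated controls, in the mec2-1 strain exposed to compound.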

[6] = NCI Yeast Anticancer Drug Screen. Data for the rad14 strain (AID 159);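 note: 0% = growth of vehicle-treated control cultures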; settings: S. cerevisiae rad14 strain growth inhibition, stronger effect = higher value
Method in brief: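 A mutant yeast strain defective in DNA damage repair is treated with compound; inhibition of its growth is scored against untreated, vehicle-exposed cultures.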

[7] = NCI Yeast Anticancer Drug Screen. Data for the sgs1 mgt1 strain (AID 161);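 note: 0% = growth of cultures given vehicle only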; settings: S. cerevisiae sgs1 mgt1 strain, stronger effect = higher value
Method in brief: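 This yeast growth screen uses a strain with defined DNA-repair lesions; compound-treated growth is compared with vehicle-treated growth.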

[8] = NCI Yeast Anticancer Drug Screen. Data for the CLN2oe strain (AID 163);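 note: 0% = growth of vehicle-only control cultures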; settings: S. cerevisiae CLN2oe strain, stronger effect = higher value
Method in brief: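 Values reflect how much compound exposure reduced yeast growth, referenced to vehicle-exposed cells. Assay organism is a strain with a defined genetic change affecting cell-cycle control.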

[9] = NCI Yeast Anticancer Drug Screen. Data for the bub3 strain (AID 167); settings: S. cerevisiae bub3 mutant strain, stronger effect = higher value
Method in brief: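 Steps: expose the mutant yeast strain to compound; grow alongside vehicle-treated cultures; measure growth; express inhibition against the vehicle cultures.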

[10] = NCI Yeast Anticancer Drug Screen. Data for the wt2 strain (AID 169);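 note: 0% = growth of vehicle-treated yeast cultures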; settings: S. cerevisiae wt2 strain growth inhibition, stronger effect = higher value
Method in brief: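 Values express reduction in yeast growth under compound treatment, referenced to vehicle-treated cells.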

[11] = NCI Yeast Anticancer Drug Screen. Data for the mlh1 strain (AID 171);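 note: 0% = growth of vehicle-treated control cultures of the same strain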; settings: S. cerevisiae mlh1 strain growth inhibition, stronger effect = higher value
Method in brief: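 Steps: expose the defined-mutant yeast strain to compound; expose a parallel culture to vehicle; measure growth; express compound effect as inhibition relative to the vehicle culture.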

[12] = NCI Yeast Anticancer Drug Screen. Data for the sgs1 strain (AID 173);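 note: 0% = growth of vehicle-only control cultures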; settings: S. cerevisiae sgs1 mutant, stronger effect = higher value
Method in brief: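 Treat defined-mutant yeast with compound; measure growth; calculate inhibition relative to vehicle-treated cells.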

[13] = NCI Yeast Anticancer Drug Screen. Data for the mlh1 rad18 strain (AID 175); settings: S. cerevisiae mlh1 rad18 strain growth inhibition, stronger effect = higher value
Method in brief: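 Test agents were incubated with a yeast strain of defined genotype (DNA damage repair defect). Inhibition of growth was derived by comparison with vehicle-exposed cultures.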

[14] = NCI Yeast Anticancer Drug Screen. Data for the rad18 strain (AID 177); settings: S. cerevisiae rad18 mutant growth inhibition, stronger effect = higher value
Method in brief: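 A genetically defined yeast mutant impaired in DNA damage repair was treated with test compounds, then its growth was measured against cultures receiving vehicle alone.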

[15] = NCI Yeast Anticancer Drug Screen. Data for the cln2 rad14 strain (AID 165);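 note: 0% = growth equal to vehicle treated cultures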; settings: S. cerevisiae cln2 rad14 strain, stronger effect = higher value
Method in brief: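 Relative to vehicle controls, growth inhibition of compound-treated cln2 rad14 yeast was recorded.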

[16] = at 5.0 µM (retest, dose inferred, filed as 0.5)
[17] = at 50.0 µM (retest, dose inferred, filed as 5.0)

Measured: growth inhibition

COCCCN(Cc1cc(OC)c(OC)c(OC)c1)C(=S)Nc1cccc(Cl)c1
active: [9]; [17] 79% | [9]; at 50.0 µM 72.2% | [9]; at 100.0 µM 72%
inactive: [1]; at 1.2 µM 20% | [1]; at 3.7 µM 12% | [1]; at 11.0 µM 7% | [1]; at 33.0 µM 23% | [1]; at 100.0 µM 46% | [2]; at 1.2 µM 15% | [2]; at 3.7 µM 12% | [2]; at 11.0 µM 9% | [2]; at 33.0 µM 15% | [2]; at 100.0 µM 24% | [3]; at 1.2 µM -12% | [3]; at 3.7 µM -21% | [3]; at 11.0 µM -28% | [3]; at 33.0 µM -6% | [3]; at 100.0 µM -9% | [4]; at 1.2 µM -24% | [4]; at 3.7 µM -13% | [4]; [16] 43% | [4]; at 11.0 µM -14% | [4]; at 33.0 µM -8% | [4]; [17] 69% | [4]; at 50.0 µM 22.7% | [4]; at 100.0 µM 40% | [5]; at 1.2 µM -12% | [5]; at 3.7 µM 4% | [5]; [16] 51% | [5]; at 11.0 µM -19% | [5]; at 33.0 µM -18% | [5]; [17] 56% | [5]; at 50.0 µM -9.3% | [5]; at 100.0 µM 20% | [6]; at 1.2 µM -28% | [6]; at 3.7 µM -7% | [6]; at 11.0 µM -32% | [6]; at 33.0 µM -32% | [6]; at 100.0 µM 15% | [7]; [16] -32% | [7]; [17] 4% | [7]; at 50.0 µM 24.4% | [8]; at 1.2 µM 0% | [8]; at 3.7 µM -9% | [8]; at 11.0 µM -30% | [8]; at 33.0 µM -26% | [8]; at 100.0 µM 1% | [9]; at 1.2 µM -3% | [9]; at 3.7 µM 0% | [9]; [16] 5% | [9]; at 11.0 µM -2% | [9]; at 33.0 µM 30% | [10]; at 1.2 µM 5% | [10]; at 3.7 µM -3% | [10]; at 11.0 µM -9% | [10]; at 33.0 µM 14% | [10]; at 100.0 µM 43% | [11]; at 1.2 µM 0% | [11]; at 3.7 µM -19% | [11]; at 11.0 µM -38% | [11]; at 33.0 µM -30% | [11]; at 100.0 µM 31% | [12]; at 1.2 µM -20% | [12]; at 3.7 µM -22% | [12]; at 11.0 µM -21% | [12]; at 33.0 µM -16% | [12]; at 100.0 µM 36% | [13]; [16] 46% | [13]; [17] 67% | [13]; at 50.0 µM 19.2% | [14]; at 1.2 µM -17% | [14]; at 3.7 µM -25% | [14]; at 11.0 µM -17% | [14]; at 33.0 µM -15% | [14]; at 100.0 µM 27%

O=C(CCc1ccccc1)ON1C(=S)C(c2ccccc2)(c2ccccc2)N=C1Sc1ccccc1
inactive: [1]; at 1.2 µM 13% | [1]; at 3.7 µM 9% | [1]; at 11.0 µM 19% | [1]; at 33.0 µM 23% | [1]; at 100.0 µM 36% | [2]; at 1.2 µM 6% | [2]; at 3.7 µM 6% | [2]; at 11.0 µM 13% | [2]; at 33.0 µM 14% | [2]; at 100.0 µM 17% | [3]; at 1.2 µM 0% | [3]; at 3.7 µM -6% | [3]; at 11.0 µM 1% | [3]; at 33.0 µM 7% | [3]; at 100.0 µM 5% | [4]; at 1.2 µM 36% | [4]; at 3.7 µM 34% | [4]; at 11.0 µM 31% | [4]; at 33.0 µM 29% | [4]; at 50.0 µM 50% | [4]; at 100.0 µM 28% | [5]; at 1.2 µM 22% | [5]; at 3.7 µM 14% | [5]; [16] 23% | [5]; at 11.0 µM 6% | [5]; at 33.0 µM 7% | [5]; at 50.0 µM 61% | [5]; at 100.0 µM 26% | [6]; at 1.2 µM 20% | [6]; at 3.7 µM 20% | [6]; at 11.0 µM 27% | [6]; at 33.0 µM 21% | [6]; at 100.0 µM 36% | [7]; [16] -22% | [7]; [17] 37% | [7]; at 50.0 µM 56.6% | [15]; [16] -2% | [15]; [17] 35% | [15]; at 50.0 µM 45.9% | [9]; at 1.2 µM 6% | [9]; at 3.7 µM -10% | [9]; [16] -1% | [9]; at 11.0 µM -5% | [9]; at 33.0 µM -7% | [9]; [17] 32% | [9]; at 100.0 µM 22% | [10]; at 1.2 µM 1% | [10]; at 3.7 µM -4% | [10]; at 11.0 µM 0% | [10]; at 33.0 µM 14% | [10]; at 100.0 µM 44% | [11]; at 1.2 µM 44% | [11]; at 3.7 µM 50% | [11]; at 11.0 µM 51% | [11]; at 33.0 µM 54% | [11]; at 100.0 µM 56% | [12]; at 1.2 µM 43% | [12]; at 3.7 µM 44% | [12]; at 11.0 µM 46% | [12]; at 33.0 µM 49% | [12]; at 100.0 µM 56% | [13]; [16] 28% | [14]; at 1.2 µM 21% | [14]; at 3.7 µM 19% | [14]; at 11.0 µM 10% | [14]; at 33.0 µM 21% | [14]; at 100.0 µM 40%
active: [4]; [16] 91% | [4]; [17] 96% | [5]; [17] 94% | [9]; at 50.0 µM 78.7% | [13]; [17] 86% | [13]; at 50.0 µM 88.8%
